Laboratory results: PubChem BioAssay (Tox21)
Where “and” joins values, the source holds several entries; their conditions need not be identical. Equal values may be shown once. Inconclusive results are not listed. The source holds several records for some structures; these can differ, active in one and inactive in another. Calls of active or inactive are those of the source. Unless noted, calls follow the shape of the dose curve; as a rule, active = well fitted curve in the direction sought with a large enough effect in the repeat runs; inconclusive = weak or mixed curves; inactive = no such curve, though single readings can be large; an effect the other way counts as inactive or inconclusive.

What was measured:
[1] = qHTS assay to identify small molecule agonists of the RXR signaling pathway - cell viability counter screen (AID 1159529); also: nearly all actives have a fitted effect of over 50% in size; also: potency is read from the fitted curve at half-maximal effect
Summary of the method: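 Tox21 10K compounds were tested for cytotoxicity against GeneBLAzer RXR-alpha HEK 293T cells grown in 2% charcoal-stripped FBS. Exposure lasted 16 hr at 37 C, 5% CO2; viability read by CellTiter-Glo luminescence.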

[2] = qHTS assay to identify small molecule antagonists of the retinoid acid receptor (RAR) signaling pathway - cell viability counter screen (AID 1159551); also: nearly all actives have a fitted effect of over 35% in size
Summary of the method: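 Measured by luminescent ATP detection, viability reflects C3RL4 cells treated 6 h at 37 C with test chemicals in the presence of 1 uM (final) retinol.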

[3] = qHTS assay to identify small molecule antagonists of the retinoic acid receptor (RAR) signaling pathway (AID 1159552; also: nearly all actives have a fitted effect of over 50% in size; also: potency is read from the fitted curve at half-maximal effect)
Summary of the method: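 Overnight-plated C3RL4 reporter cells get compound, then retinol to 1 uM final; plates sit 6 hr at 37 C, 5% CO2. A luciferase reagent is added and light output recorded after 30 min at room temperature.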

[4] = qHTS assay to identify small molecule agonists of the retinoic acid receptor (RAR) signaling pathway (AID 1159553); also: potency is read from the fitted curve at half-maximal effect
Summary of the method: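 6 hr compound exposure (DMSO vehicle) of overnight-plated C3RL4 RARE-luc cells at 37 C; luminescence quantified after 30 min RT with luciferase reagent.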

[5] = qHTS assay to identify small molecule antagonists of the estrogen related receptor (ERR) signaling pathway from Tox21 library - cell viability counter screen (AID 1224834); also: nearly all actives have a fitted effect of over 30% in size; also: potency is read from the fitted curve at half-maximal effect
Summary of the method: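 Seeded ERR cells were rested 6 h at 37 C/5% CO2 before compounds, positive and negative controls or DMSO were added. Incubation continued for 17.5 h, and viability was then quantified by CellTiter-Fluor fluorescence.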

[6] = biological target: Luciferin 4-monooxygenase (Photinus pyralis) (UniProt P08659); experiment: qHTS assay to identify small molecule inhibitors of firefly luciferase (AID 1224835); also: nearly all actives have a fitted effect of over 25% in size; also: potency is read from the fitted curve at half-maximal effect
Chain of Luciferin 4-monooxygenase (Photinus pyralis) (P08659 whole entry, looked up): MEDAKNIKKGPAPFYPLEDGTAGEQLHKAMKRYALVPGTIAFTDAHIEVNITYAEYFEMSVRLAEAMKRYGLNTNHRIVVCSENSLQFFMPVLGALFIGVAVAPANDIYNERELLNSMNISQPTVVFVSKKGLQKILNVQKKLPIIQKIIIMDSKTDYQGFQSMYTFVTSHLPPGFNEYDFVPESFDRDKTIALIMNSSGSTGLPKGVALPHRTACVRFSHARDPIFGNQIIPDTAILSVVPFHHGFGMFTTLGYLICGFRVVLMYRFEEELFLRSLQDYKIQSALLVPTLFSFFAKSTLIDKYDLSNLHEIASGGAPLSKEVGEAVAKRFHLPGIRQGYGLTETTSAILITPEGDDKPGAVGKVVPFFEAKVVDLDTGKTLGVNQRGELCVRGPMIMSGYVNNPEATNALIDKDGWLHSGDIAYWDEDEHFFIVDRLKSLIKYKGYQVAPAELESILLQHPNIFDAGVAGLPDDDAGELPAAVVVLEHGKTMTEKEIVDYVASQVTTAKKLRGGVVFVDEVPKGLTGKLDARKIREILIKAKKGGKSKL
Summary of the method: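 Inhibition of purified Photinus luciferase is measured by luminescence. Substrate levels (D-luciferin, ATP) sit at their KM values. Each compound is tested in a concentration series.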

[7] = qHTS assay to identify small molecule agonists of the constitutive androstane receptor (CAR) signaling pathway - cell viability counter screen (AID 1224836); also: nearly all actives have a fitted effect of over 45% in size; also: potency is read from the fitted curve at half-maximal effect
Summary of the method: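 Fluorescence from CellTiter-Fluor indicates live cells after 23 h exposure. The human hepatoma line expresses hCAR and a CYP2B6-2.2kb reporter. Incubation medium contains 0.75 uM PK11195 (final).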

[8] = qHTS assay to identify small molecule antagonists of the constitutive androstane receptor (CAR) signaling pathway - cell viability counter screen (AID 1224837); also: nearly all actives have a fitted effect of over 45% in size; also: potency is read from the fitted curve at half-maximal effect
Summary of the method: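 To flag cytotoxic false antagonists, HepG2 hCAR/CYP2B6-2.2kb cells were treated 23 hr with 15-concentration compound series and 50 nM CITCO at 37 C/5% CO2; CellTiter-Fluor fluorescence was the measured end point.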

[9] = biological target: Nuclear receptor subfamily 1 group I member 3 (Homo sapiens) (UniProt Q14994); experiment: qHTS assay to identify small molecule antagonists of the constitutive androstane receptor (CAR) signaling pathway (AID 1224838);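 also: HepG2 cells stably expressing hCAR with CYP2B6 luciferase reporter stimulated by CITCO; nearly all actives have a fitted effect of over 40% in size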; also: potency is read from the fitted curve at half-maximal effect
Chain of Nuclear receptor subfamily 1 group I member 3 (Homo sapiens) (Q14994 whole entry, looked up): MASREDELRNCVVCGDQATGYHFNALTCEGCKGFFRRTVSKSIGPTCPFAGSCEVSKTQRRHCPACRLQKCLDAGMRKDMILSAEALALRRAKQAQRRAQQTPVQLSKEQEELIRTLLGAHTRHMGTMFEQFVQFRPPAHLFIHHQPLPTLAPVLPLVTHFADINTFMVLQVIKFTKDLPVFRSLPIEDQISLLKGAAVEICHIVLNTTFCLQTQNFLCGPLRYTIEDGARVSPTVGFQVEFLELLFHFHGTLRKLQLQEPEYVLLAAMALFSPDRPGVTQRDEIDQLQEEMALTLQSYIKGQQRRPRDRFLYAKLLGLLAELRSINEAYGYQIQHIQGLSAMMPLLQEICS
Summary of the method: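 Human hepatoma HepG2 cells expressing hCAR and a CYP2B6 promoter (2.2 kb) luciferase construct; compound titration (15 points) with 50 nM CITCO final, 24 h at 37 C/5% CO2; luminescence via ONE-Glo after 30 min at room temperature.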

[10] = biological target: Nuclear receptor subfamily 1 group I member 3 (Homo sapiens) (UniProt Q14994); experiment: qHTS assay to identify small molecule agonists of the constitutive androstane receptor (CAR) signaling pathway (AID 1224839); also: nearly all actives have a fitted effect of over 15% in size; also: potency is read from the fitted curve at half-maximal effect
Summary of the method: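 Stable hCAR/CYP2B6-2.2kb HepG2 line in DMEM with 10% FBS; compounds (15 concentrations) and 0.75 uM PK11195 final, 24 h at 37 C/5% CO2, then ONE-Glo luminescence after 30 min.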

[11] = qHTS assay to identify small molecule antagonists of the estrogen related receptor signaling pathway with the pleiotropic PPARgamma coactivator (PGC) from Tox21 10K library - cell viability counter screen (AID 1224840; active = well fitted cell-killing curve with a large enough effect in the repeat runs, not every such curve was filed as active; also: nearly all actives have a fitted effect of over 40% in size; also: potency is read from the fitted curve at half-maximal effect)
Summary of the method: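 Seeded PGC/ERR cells (2,000/well, 6 h, 37 C/5% CO2) get compound by pin tool; 17.5 h incubation at 37 C; CellTiter-Fluor added, 30 min, fluorescence measured.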

[12] = qHTS assay to identify small molecule antagonists of the estrogen related receptor signaling pathway with the pleiotropic PPARgamma coactivator (PGC) from Tox21 10K library (AID 1224841; call rule not given here; also: actives are mostly falling curves and most rising ones were filed inactive; nearly all actives have a fitted effect of over 50% in size; also: potency is read from the fitted curve at half-maximal effect)
Summary of the method: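 Test chemicals dissolved in DMSO were applied to pre-incubated (6 h) PGC/ERR cells at 2,000 cells/well for an 18 h, 37 C treatment; reporter luminescence was then read using One-Glo.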

[13] = qHTS assay to identify small molecule agonists of the estrogen related receptor signaling pathway with the pleiotropic PPARgamma coactivator (PGC) from Tox21 10K library (AID 1224842); also: nearly all actives have a fitted effect of over 15% in size; also: potency is read from the fitted curve at half-maximal effect
Summary of the method: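 Luminescence from One-Glo (30 min, room temperature) measured after PGC/ERR cells had 18 h at 37 C with pinned compound (23 nL in DMSO). Cells had been seeded at 2,000 per well and pre-incubated 6 h.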

[14] = biological target: Retinoic acid receptor RXR-alpha (Homo sapiens) (UniProt P19793); experiment: qHTS assay to identify small molecule agonists of the RXR signaling pathway (AID 1159527; calls by dose curve; also: nearly all actives have a fitted effect of over 35% in size)
Chain of Retinoic acid receptor RXR-alpha (Homo sapiens) (P19793 whole entry, looked up): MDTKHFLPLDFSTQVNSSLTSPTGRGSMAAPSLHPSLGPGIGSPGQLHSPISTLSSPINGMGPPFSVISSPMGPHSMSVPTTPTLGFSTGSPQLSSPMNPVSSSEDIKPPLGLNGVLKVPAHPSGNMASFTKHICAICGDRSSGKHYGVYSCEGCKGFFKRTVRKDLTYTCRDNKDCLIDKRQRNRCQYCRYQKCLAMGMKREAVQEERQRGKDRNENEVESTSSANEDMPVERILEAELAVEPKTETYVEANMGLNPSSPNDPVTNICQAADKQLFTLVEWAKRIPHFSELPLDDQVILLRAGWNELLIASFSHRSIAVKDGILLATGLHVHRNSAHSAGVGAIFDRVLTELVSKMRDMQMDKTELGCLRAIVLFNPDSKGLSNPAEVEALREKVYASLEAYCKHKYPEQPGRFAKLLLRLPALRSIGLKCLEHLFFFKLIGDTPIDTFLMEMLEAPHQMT
Summary of the method: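 Reporter activation is measured as beta-lactamase activity via FRET substrate cleavage (emission 460/530 nm) in HEK 293T cells expressing an RXR-alpha-driven bla construct, following 16 hr compound exposure at 37 C.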

[15] = qHTS assay to identify small molecule antagonists of the estrogen related receptor (ERR) signaling pathway (AID 1224819; also: potency is read from the fitted curve at half-maximal effect; nearly all actives have a fitted effect of over 50% in size)
Summary of the method: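 Compounds dissolved in DMSO were pin-transferred onto ERR cells that had been plated 6 h earlier, and cells were then incubated 18 h at 37 C; signal was luciferase luminescence via One-Glo.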

[16] = qHTS assay to identify small molecule agonists of the estrogen related receptor (ERR) signaling pathway (AID 1224820)
Summary of the method: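 An ERR cell line provided by NTP was seeded at 2,000 cells per well and allowed to settle for 6 h before compounds in DMSO were added. After 18 h at 37 C, luciferase activity was measured by One-Glo luminescence.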

[17] = tested on: estrogen-related receptor alpha (ERRalpha) with PGC-1alpha coactivator, human; experiment: qHTS assay to identify small molecule antagonists of the estrogen related receptor signaling pathway with the pleiotropic PPARgamma coactivator (PGC) (AID 1224821; calls by dose curve)
Summary of the method: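 A PGC/ERR cell line supplied by NTP is seeded, allowed 6 h at 37 C, and treated with test compounds in DMSO for 18 h. Signal is then measured as luciferase luminescence using One-Glo.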

[18] = qHTS assay to identify small molecule agonists of the estrogen related receptor signaling pathway with the pleiotropic PPARgamma coactivator (PGC) (AID 1224823)
Summary of the method: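 Compounds dissolved in DMSO are added by pin tool to PGC/ERR cells that have settled for 6 h, and incubation continues 18 h at 37 C. Reporter output is measured as One-Glo luminescence.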

[19] = qHTS assay to identify small molecule antagonists of the estrogen related receptor (ERR) signaling pathway - cell viability counter screen (AID 1224818); also: series mostly up to about 46 µM
Summary of the method: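 Compounds dissolved in DMSO were applied to ERR cells seeded at 2,000 per well 6 h earlier. Cell viability followed 17.5 h later via 30-min CellTiter-Fluor fluorescence.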

[20] = qHTS assay to identify small molecule antagonists of the estrogen related receptor signaling pathway with the pleiotropic PPARgamma coactivator (PGC) cell viability counter screen (AID 1224822; also: series mostly up to about 46 µM)
Summary of the method: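 Counter screen for cell viability: PGC/ERR cells, 6 h pre-incubation after plating, 17.5 h compound exposure at 37 C, fluorescence from CellTiter-Fluor after 30 min.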

Measured: Potency

CC(C)(C)NC(=O)[C@H]1CC[C@H]2[C@@H]3CC[C@H]4NC(=O)C=C[C@]4(C)[C@H]3CC[C@]12C
inactive: [1] | [2] | [3] | [4] | [5] | [6] | [7] | [8] | [9] | [10] | [11]

OC1CCCCCCCCCCC1
inactive: [1] | [2] | [3] | [4] | [5] | [6] | [7] | [8] | [9] | [11]

C[C@]12CC[C@H]3[C@@H](CCC4=CC(=O)CC[C@@]43C)[C@@H]1CC[C@@H]2C(=O)CO
inactive: [1] | [2] | [5] | [6] | [7] | [8] | [9] | [11] | [12] | [13]

O=C(/C=C/c1ccccc1)OCc1ccccc1
active: [4] 30.6 µM and 29.8 µM | [6] 17.8 µM and 9.77 µM
inactive: [1] | [3] | [5] | [7] | [8] | [9] | [11] | [12]

Cc1cc2nc3c(=O)[nH]c(=O)nc-3n(C[C@H](O)[C@H](O)[C@H](O)CO)c2cc1C
inactive: [1] | [2] | [3] | [4] | [6] | [9] | [10]

O=C(/C=C/C=C/c1ccc2c(c1)OCO2)N1CCCCC1
inactive: [14] | [3] | [7] | [8] | [9] | [11] | [12]
active: [4] 3.86 µM and 1.93 µM | [6] 5.04 µM and 6.33 µM | [13] 17.3 µM and 9.69 µM

C#C[C@]1(O)CC[C@H]2[C@@H]3CCC4=Cc5oncc5C[C@]4(C)[C@H]3CC[C@@]21C
48.6 µM (active) and inactive: [11]
active: [1] 21.9 µM | [5] 30.6 µM and 26.6 µM | [12] 24.3 µM and 23.7 µM
inactive: [6] | [7] | [8] | [9] | [13]

Cc1ccc(C)c(O)c1C
inactive: [1] | [3] | [4] | [5] | [6] | [7] | [8] | [9] | [10] | [11]

O=C(c1ccccc1)c1ccc(O)cc1O
55.5 µM (active) and inactive: [3]
inactive: [4] | [7] | [9] | [11]
69.9 µM (active) and inactive: [5]
25 µM (active) and inactive: [1]
active: [6] 89.4 µM | [10] 61.1 µM

O=C(O)c1ccccc1Nc1cccc(C(F)(F)F)c1
inactive: [1] | [3] | [4] | [5] | [6] | [7] | [8] | [9] | [11]

Nc1ccc(Nc2ccccc2)cc1
inactive: [1] | [2] | [3] | [4] | [7] | [8] | [9] | [11]
active: [5] 54.5 µM and 27.3 µM | [6] 79.7 µM

Nc1ncn([C@@H]2O[C@H](CO)[C@@H](O)[C@H]2O)c(=O)n1
inactive: [1] | [2] | [16] | [18] | [6] | [9] | [11] | [13]
active: [3] 27.3 µM and 29.8 µM | [15] 619 nM | [17] 3.1 µM | [5] 2.17 µM and 3.76 µM | [7] 5.96 µM | [8] 4.86 µM | [12] 2.73 µM and 7.5 µM

CNCCCC12CCC(c3ccccc31)c1ccccc12
inactive: [19] | [6]
61.1 µM (active) and inactive: [5]
48.6 µM (active) and inactive: [11]
21.9 µM (active) and inactive: [1]
21.7 µM (active) and inactive: [9]

COc1cc([C@@H]2c3cc4c(cc3[C@H](O)[C@H]3COC(=O)[C@H]23)OCO4)cc(OC)c1OC
active: [9] 48.5 nM and 59.6 nM
inactive: [1] | [4] | [6] | [7] | [10] | [11]

O=C(COc1ccc(Cl)cc1)N1CCN(Cc2ccc3c(c2)OCO3)CC1
active: [12] 43.3 µM
inactive: [1] | [2] | [5] | [6] | [7] | [8] | [9] | [11] | [13]

CC(=O)O[C@]1(C(C)=O)CC[C@H]2[C@@H]3C=C(Cl)C4=CC(=O)[C@@H]5C[C@@H]5[C@]4(C)[C@H]3CC[C@@]21C
inactive: [1] | [2] | [19] | [20] | [6] | [7] | [8] | [11]
